Shown are actives, neighbours in structure and some others; about 4.1% of the full set was active somewhere.
hcDAF-12 act: activators of H. contortus DAF-12 nuclear receptor; AID 652067; HEK293 hcDAF-12 lit1-tk-luc reporter, luminescence; 0% DMSO, 100% Δ7-dafachronic acid; activation, % at 6.8 µM; actives 1.4% (n = 370,000);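 active = activation above the mean of all tested compounds plus 3 SD, cut at about 5.5% in these data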
DAX1 inh-1: blocks DAX1 repression of SF-1 activated StAR promoter | HEK293T StAR-luciferase reporter, SF-1/DAX-1 repression relief | inhibition, % at 6.8 µM | actives 1.1% (n = 370,000) | AID 652010;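 active = inhibition above the mean over all tested compounds plus 3 SD, cut at about 3.6% in these data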;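 note: higher inhibition means more luminescence from relief of DAX-1 repression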
DAX1 inh-2: inhibitors of human orphan nuclear receptor DAX1 (NR0B1). P51843. HEK293 Gal4-DAX1 luciferase reporter, luminescence. inhibition, % at 6.75 µM. actives 0.99% (n = 340,000). AID 504766;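 active = inhibition above the mean over all tested compounds plus 3 SD, cut at about 4.2% in these data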;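 note: inhibition shows as a rise in luminescence from relieved DAX1 repression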
Target sequence (P51843 207-470 limits assumed): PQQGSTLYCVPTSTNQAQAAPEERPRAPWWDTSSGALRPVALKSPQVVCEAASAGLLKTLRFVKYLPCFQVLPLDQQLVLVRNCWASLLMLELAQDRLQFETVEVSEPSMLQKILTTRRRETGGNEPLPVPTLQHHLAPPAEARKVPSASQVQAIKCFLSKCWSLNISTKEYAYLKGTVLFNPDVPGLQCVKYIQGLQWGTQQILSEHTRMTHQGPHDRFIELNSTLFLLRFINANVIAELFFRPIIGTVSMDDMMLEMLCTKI
ssDAF12 agonist: activates DAF-12 receptor from parasite S. stercoralis; HEK293 ssDAF-12/GRIP1 lit1-tk-luc reporter, luminescence; % of 3 µM dafachronic acid response; activation, % at 6.8 µM; actives 1% (n = 370,000); AID 652126;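 active = activation above the mean over all tested compounds plus 3 SD, cut at about 0.9% in these data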
hgDAF-12 ag: agonists of H. glycines DAF-12 nuclear receptor; HEK293 GAL4-hgDAF12 UAS-luciferase reporter, agonist luminescence; normalized to butyrate control; actives 1.8% (n = 370,000); activation, % at 6.8 µM;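 active = activation above a cutoff set at the mean of all screened compounds plus 3 SD, cut at about 10% in these data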
Large screens that a line does not name were inactive.

CC(C)CC(=O)NC(=S)Nc1cccc(NC(=O)c2ccccc2)c1	DAX1 inh-2 7.3
CC(C)C(OC(=O)c1cc2c(s1)CCCCC2)C(=O)NC(N)=O (stereo unspecified)	hcDAF-12 act 5.8
COc1ccc(CNC(=O)c2ccc(N3CCOCC3)c([N+](=O)[O-])c2)cc1	none
COC(=O)c1cc2c(c3c4cc(OC)ccc4n(S(=O)(=O)c4ccc(OC)cc4)c13)C(=O)N(Cc1ccc(N(C)C)cc1)C2	none (no result: DAX1 inh-2)
CC(C)[C@@H](CO)NC(=O)c1ccc2c3n(nc2c1)-c1ccccc1CO3	none
COC(=O)c1ccc(NN=Nc2ccc(C)cc2)cc1	hcDAF-12 act 6.0, hgDAF-12 ag 10.8
CC(=Nc1ccccc1)C1=C(O)CCCC1=O	DAX1 inh-2 5.2
COC(=O)c1ccc(Cn2ccc3ccc(-c4ccc5ccn(Cc6ccc(C(=O)OC)cc6)c5c4)cc32)cc1	none (no result: DAX1 inh-2)
C/C=C/c1cccc(-c2nc(C(=O)N3CCOCC3)cc3c2[C@H](CCO)N(C(=O)NC(C)C)C3)c1	none (no result: DAX1 inh-2)
COc1ccccc1C(=O)NNC(=O)C(=O)Nc1ccc(C)cc1	none
OC1CCC(Nc2ccn3nc(-c4cccc(Cl)c4)cc3n2)CC1 (stereo unspecified)	none (no result: DAX1 inh-2)
CC(=O)c1sc(-c2ccccc2)cc1N	none (no result: DAX1 inh-2)
O=C1c2c(-c3ccc(Br)cc3)noc2CCN1Cc1cn(-c2ccc(Cl)cc2)nn1	none (no result: DAX1 inh-2)
CCCCNc1nc(Nc2ccc(C)c(Cl)c2)c2cnn(C)c2n1	none
COc1ccc(CCN2CC(=O)N3CCc4ccc(N5CCOCC5)cc4C3CC2=O)cc1OC (stereo unspecified)	none (no result: DAX1 inh-2)
Cc1cccc(NC(=O)c2onc3c2CCCC3)c1C	hgDAF-12 ag 11
COc1cc(Cl)ccc1OCc1cc(C(=O)N(C)CC2CCCCO2)no1 (stereo unspecified)	hgDAF-12 ag 12
Cc1nc2sc(-c3ccccc3)cc2c(=O)n1/N=C/N(C)C	ssDAF12 agonist 0.9, hgDAF-12 ag 11
CC1(c2ccccc2Cl)NC(=O)N(CC(=O)Nc2cccnc2Cl)C1=O (stereo unspecified)	none
COc1cc(/C=N/Nc2cccc3cccnc23)cc(OC)c1O	hgDAF-12 ag 13
Cn1nnnc1SCC(=O)N1CCN(C(=O)c2ccco2)CC1	DAX1 inh-2 4.3
O=C(CC(=O)c1ccccc1O)c1ccc(F)cc1	hgDAF-12 ag 11
CCCC(=O)NC(=S)Nc1cccc(NC(=O)c2ccccc2)c1	none
COc1ccc2nc(-c3ccccn3)[nH]c2c1	hgDAF-12 ag 12
O=C(CSCc1ccc(C(=O)O)cc1)Nc1ccccc1	DAX1 inh-2 5.1
Cc1ccc(C2=NN(CC(=O)NCc3cccs3)C(=O)CC2)cc1	DAX1 inh-2 5.4
CC(C)NC(=O)C1C(c2ccccc2)=Nc2ccccc2N1C(=O)c1ccc(C(F)(F)F)cc1 (stereo unspecified)	ssDAF12 agonist 2.3 (no result: DAX1 inh-2)
CC(=O)c1cc(-c2ccccc2)n(CC(=O)NCc2ccc(Cl)cc2)c1C	none (no result: DAX1 inh-2)
O=C(NCCOc1ccccc1)C1CCCCC1	DAX1 inh-1 4.1
COc1ccc(N2C(=O)S[C@@H]3CS(=O)(=O)C[C@@H]32)cc1	none
CC(C)C[C@H]1CNC(=S)N1C[C@H]1CCCN1C[C@H](CC(C)C)N1C[C@H](Cc2ccc(O)cc2)N(CC2CCCCCC2)C1=S	none (no result: DAX1 inh-2)
COC(=O)[C@]12C[C@H](CC(=O)NCCc3ccccc3OC)C(=O)N(CCC3=CCCCC3)C1=C[C@H](C(C)(C)C)O[C@@H]2C	none (no result: DAX1 inh-2)
Cc1sc2nc(CN3CCCC3)nc(N3CCN(S(=O)(=O)c4cccs4)CC3)c2c1C	DAX1 inh-2 4.7
CN(CC(=O)Nc1ccccc1C(F)(F)F)C(=O)c1ccc(N2C(=O)CCC2=O)cc1	DAX1 inh-2 4.5
Cc1ccc(Cn2cc(CN3CC(N4CCN(CCN(C)C)CC4)CS3(=O)=O)nn2)cc1 (stereo unspecified)	none (no result: DAX1 inh-2)
COc1ccccc1N1CC(C(=O)OCC(=O)Nc2c(C)cccc2C)CC1=O (stereo unspecified)	none
C[C@@H]1OC(c2ccccc2)N(C)[C@H]2C[C@H]3c4[nH]c5cccc(-c6ccccc6)c5c4CCN3C[C@@H]12 (stereo partly specified)	none (no result: DAX1 inh-2)
COc1cc(Cl)ccc1OCc1cc(C(=O)N(C)C2CCOC2)no1 (stereo unspecified)	none
CCNC(=O)C(=O)Nc1ccc([N+](=O)[O-])cc1	DAX1 inh-2 4.7
COC(=O)C1CCCN(C(=O)C(Cc2ccc3c(c2)OCO3)NC(C)=O)C1 (stereo unspecified)	none (no result: DAX1 inh-2)
COCc1cc(C)nc2sc(C(=O)Nc3cccc(OC)c3)c(N)c12	DAX1 inh-2 4.9, hgDAF-12 ag 10
O=C(Nc1nc2ccsc2c(=O)s1)c1ccc(F)cc1Cl	DAX1 inh-2 7.8
CCOC(=O)Cc1nn(Cc2nc(-c3ccc(C#N)cc3)cs2)c(=O)c2ccccc12	none
CCOc1ccc(CCN2C(=O)C(=O)N([C@@H](Cc3ccc(O)cc3)CN3CCC[C@@H]3CN3C(=O)C(=O)NC[C@@H]3Cc3ccccc3)C[C@@H]2Cc2ccccc2)cc1	none
CCCCNC(=O)c1cccc(S(=O)(=O)N2CC3(C)CC2CC(C)(C)C3)c1 (stereo unspecified)	none
O=C(N=Nc1c(O)[nH]c2ccccc12)c1ccc2c(c1)OCO2	hgDAF-12 ag 13
CCOC(=O)N1CCN(c2c(NCCN3CCCCC3CC)c(=O)c2=O)CC1 (stereo unspecified)	DAX1 inh-1 4.2
Cc1cc(Cl)ccc1NC(=S)Nc1ccccn1	DAX1 inh-2 4.3
Cn1c(SCC(=O)Nc2ccc(S(=O)(=O)Nc3nccs3)cc2)nc2sc3c(c2c1=O)CCCC3	none (no result: DAX1 inh-2)
CCOC(=O)CC1CCCCN1Cc1cn[nH]c1-c1ccc(F)cc1F (stereo unspecified)	DAX1 inh-2 4.7
CN=c1scc(-c2ccco2)n1/N=C/c1ccc(O)c(O)c1	hcDAF-12 act 8.4, hgDAF-12 ag 16.7
O=C(Nc1cccc([N+](=O)[O-])c1)c1ccccc1	none
COc1cccc(-c2nnc(-c3ccco3)o2)c1	hgDAF-12 ag 12
O=C1c2ccccc2C(=O)N1CCCc1c[nH]c2ccccc12	none
COc1ccc(C2CC(c3ccccc3)=NN2c2ccc(N)cc2)cc1 (stereo unspecified)	hgDAF-12 ag 10.7
NC(=O)c1ccc(Cn2c(C(=O)c3ccc(Cl)cc3)c3ccccc3[n+]2[O-])cc1	hcDAF-12 act 5.7
O=C(CSC1CC(=O)N(CCc2ccccc2)C1=O)Nc1cccc(Cl)c1 (stereo unspecified)	none
O=C(CN1C(=O)CCC1=O)NC(=O)NC1CCCC1	DAX1 inh-2 4.6
COc1ccc(C(=O)NC(C(=O)NCCc2ccc3c(c2)OCCO3)C(C)C)cc1 (stereo unspecified)	none
Cc1cc(=O)[nH]c(SCC(=O)NCCC2=CCCCC2)n1	DAX1 inh-2 4.9
C#CCN(C(=O)c1cc(COc2ccc(C)c(C)c2)on1)C1CCCCC1	none
CC1CC1C(=O)OCC(=O)Nc1cccc(Br)c1 (stereo unspecified)	none
C=CCn1c(O)c(N=Nc2ccccc2O)c2ccccc21	none
C/C(=N\Nc1nc(C(=O)O)cs1)c1ccccc1	none (no result: DAX1 inh-2)
Cc1c(C)c2c(OCC(=O)NCc3ccncc3)cc3c(c2oc1=O)CCC(C)(C)O3	DAX1 inh-2 5.9
COC(=O)C1CN(Cc2cn(CCC3OCCO3)nn2)CCS(=O)(=O)N1Cc1ccccc1 (stereo unspecified)	none (no result: DAX1 inh-2)

Compound activity: PubChem BioAssay, The Scripps Research Institute Molecular Screening Center
